Reference: PubChem BioAssay (NCATS)
“And” between values parts separate entries of the source, which are not always exact repeats. Equal values may be shown once. Records with an inconclusive call do not appear. A number with no mark means an inactive call. The source made the active and inactive calls. Calls follow the shape of the dose curve; as a rule, active = well fitted cell-killing curve with a large enough effect; inconclusive = small, poorly fitted or top-dose-only effect; inactive = no such curve, though single readings can be large or run the other way.

Experiment: qHTS of pediatric cancer cell lines to identify multiple opportunities for drug repurposing: Primary screen for Rh30 cells (AID 1347107); also: % is scaled to controls: 0 for no effect and ±100 for the full control effect; nearly all actives have a fitted effect of over 75% in size
Conditions: Rh30 rhabdomyosarcoma viability, CellTiter-Glo luminescence, 48 h; series mostly up to 46 µM; activity change, negative = cytotoxic: at the top concentration
How it was run: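 Cells (500-1,000/well) rested 5 h, then received compounds for 48 h; metabolically active cells were measured by CellTiter-Glo luminescence. Final concentrations spanned up to 46 µM (MIPE, 11-point) or 0.59 nM-46 µM (NPC, 8-point) in primary screens, 11-point in follow-ups.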

Compound	activity change, negative = cytotoxic	Potency
O=C(OC1C[C@H]2CC[C@@H](C1)[N+]21CCCC1)C(O)(c1ccccc1)c1ccccc1 (some centres not stated)	20.8%	
C=CCc1cc(OC)c(O)c(C(=O)NCCO)c1		inactive
Cc1nc(Nc2ncc(C(=O)Nc3c(C)cccc3Cl)s2)cc(N2CCN(CCO)CC2)n1		inactive
Cc1cccc(-c2[nH]ncc2-c2ccc3ncccc3n2)n1	6.18%	
Cc1nc(-c2ccc(OCC(C)C)c(C#N)c2)sc1C(=O)O		inactive
Oc1ccc(OCc2ccccc2)cc1	15.8%	
O=C(NCCO[N+](=O)[O-])c1cccnc1		inactive
Cc1ccc(C)c(OCCCC(C)(C)C(=O)O)c1	24%	
CC1(C)NC(=O)N(c2ccc([N+](=O)[O-])c(C(F)(F)F)c2)C1=O	14.7%	
CC1(C)C(=O)N(CCN2CCC(C(=O)c3ccc(F)cc3)CC2)c2ccccc21	19.2%	
CCOC(=O)C1=C[C@@H](OC(CC)CC)[C@H](NC(C)=O)[C@@H](N)C1	12.9%	
C[C@@H](N)C1CCC(C(=O)Nc2ccncc2)CC1 (some centres not stated)	12.8%	
Cc1nccn1CC1CCc2c(c3ccccc3n2C)C1=O (configuration not stated)		inactive
CCOc1cc(CC(=O)N[C@@H](CC(C)C)c2ccccc2N2CCCCC2)ccc1C(=O)O	30%	
Cc1cc(=O)oc2cc(O)ccc12	4.51%	
CC(C)Oc1ccc2c(=O)c(-c3ccccc3)coc2c1		inactive
c1ccc2[nH]c(-c3cscn3)nc2c1		inactive
CNC[C@@H](O)[C@@H](O)[C@H](O)[C@H](O)CO	35.5%	

Compound	activity change, negative = cytotoxic	Potency
Cc1cccc(CN2CCN(C(c3ccccc3)c3ccc(Cl)cc3)CC2)c1 (configuration not stated)		inactive
COc1c2occc2cc2ccc(=O)oc12		inactive
C[C@]12CCC(=O)C=C1CC[C@@H]1[C@H]2[C@@H](O)C[C@@]2(C)[C@H]1CC[C@]2(O)C(=O)CO	22%	
O=C(CCc1ccc(O)cc1)c1c(O)cc(O)cc1O	3.77%	
Cc1ncc([N+](=O)[O-])n1CC(C)O (configuration not stated)		inactive
CN(C)CCc1c[nH]c2ccc(Cn3cncn3)cc12	8.3%	
O=C(O)CCNC(=O)c1ccc(N=Nc2ccc(O)c(C(=O)O)c2)cc1		inactive
COCCCN1CCC(NC(=O)c2cc(Cl)c(N)c3c2OCC3)CC1		inactive
CC1Cc2ccccc2N1NC(=O)c1ccc(Cl)c(S(N)(=O)=O)c1 (configuration not stated)		inactive
O=C(CS(=O)Cc1ccco1)NCC=CCOc1cc(CN2CCCCC2)ccn1 (configuration not stated)	14.6%	
O=P(O)(O)C(O)(Cn1ccnc1)P(=O)(O)O	23.4% [at 16.1 µM]	
COc1cc(C(C)=O)ccc1OCCCN1CCC(c2noc3cc(F)ccc23)CC1		inactive
CC1=C(C(=O)O)N2C(=O)[C@@H](NC(=O)[C@H](N)C3=CCC=CC3)[C@H]2SC1		inactive
Cc1ccc(NC(=O)c2ccc(CN3CCN(C)CC3)cc2)cc1Nc1nccc(-c2cccnc2)n1		inactive
CC[C@]1(O)C[C@H]2CN(CCc3c([nH]c4ccccc34)[C@@](C(=O)OC)(c3cc4c(cc3OC)N(C=O)[C@H]3[C@@](O)(C(=O)OC)[C@H](OC(C)=O)[C@]5(CC)C=CCN6CC[C@]43[C@@H]65)C2)C1		inactive
COc1ccccc1N1CCN(CCN(C(=O)C2CCCCC2)c2ccccn2)CC1	20.7%	
COc1ccc(C2(C#N)CCC(C(=O)O)CC2)cc1OC1CCCC1 (configuration not stated)	22.2%	

Experiment: qHTS of pediatric cancer cell lines to identify multiple opportunities for drug repurposing: Primary screen for Rh41 cells (AID 1347108); also: nearly all actives have a fitted effect of over 70% in size; also: potency is read from the fitted curve at half-maximal effect;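 as to activity change, negative = cytotoxic: luminescence drop marks cytotoxic hits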
Conditions: Rh41 rhabdomyosarcoma viability, CellTiter-Glo luminescence, 48 h; series mostly up to 46 µM; activity change, negative = cytotoxic: at the top concentration
How it was run: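 Quantitative HTS format: each compound titrated (MIPE 11 points from 0.78 nM, NPC 8 points from 0.59 nM) onto cells plated 5 hours earlier. After 48 h at 37 degrees C, CellTiter-Glo luminescence was recorded.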

Compound	activity change, negative = cytotoxic	Potency
O=C(OC1C[C@H]2CC[C@@H](C1)[N+]21CCCC1)C(O)(c1ccccc1)c1ccccc1 (some centres not stated)	21.3%	
C=CCc1cc(OC)c(O)c(C(=O)NCCO)c1		inactive
Cc1nc(Nc2ncc(C(=O)Nc3c(C)cccc3Cl)s2)cc(N2CCN(CCO)CC2)n1	-7.41%	
Cc1nc(-c2ccc(OCC(C)C)c(C#N)c2)sc1C(=O)O		inactive
Oc1ccc(OCc2ccccc2)cc1		inactive
O=C(NCCO[N+](=O)[O-])c1cccnc1		inactive
Cc1ccc(C)c(OCCCC(C)(C)C(=O)O)c1	16.1%	
CC1(C)NC(=O)N(c2ccc([N+](=O)[O-])c(C(F)(F)F)c2)C1=O	5.39%	
CC1(C)C(=O)N(CCN2CCC(C(=O)c3ccc(F)cc3)CC2)c2ccccc21	16.5%	
CCOC(=O)C1=C[C@@H](OC(CC)CC)[C@H](NC(C)=O)[C@@H](N)C1	6.63%	
C[C@@H](N)C1CCC(C(=O)Nc2ccncc2)CC1 (some centres not stated)	21.2%	
Cc1nccn1CC1CCc2c(c3ccccc3n2C)C1=O (configuration not stated)		inactive
CCOc1cc(CC(=O)N[C@@H](CC(C)C)c2ccccc2N2CCCCC2)ccc1C(=O)O	23.3%	
Cc1cc(=O)oc2cc(O)ccc12		inactive
CC(C)Oc1ccc2c(=O)c(-c3ccccc3)coc2c1		inactive
c1ccc2[nH]c(-c3cscn3)nc2c1		inactive
CNC[C@@H](O)[C@@H](O)[C@H](O)[C@H](O)CO	33.8%	
Cc1cccc(CN2CCN(C(c3ccccc3)c3ccc(Cl)cc3)CC2)c1 (configuration not stated)	-1.04%	
COc1c2occc2cc2ccc(=O)oc12		inactive

Compound	activity change, negative = cytotoxic	Potency
C[C@]12CCC(=O)C=C1CC[C@@H]1[C@H]2[C@@H](O)C[C@@]2(C)[C@H]1CC[C@]2(O)C(=O)CO	28.7%	
O=C(CCc1ccc(O)cc1)c1c(O)cc(O)cc1O	-14.5%	
Cc1ncc([N+](=O)[O-])n1CC(C)O (configuration not stated)		inactive
Cc1cc(=O)c2c(O)c3c(O)cc(=O)c4c3c3c(cc(O)c1c23)C(C)(C)C=4O		18.7 µM (active)
CN(C)CCc1c[nH]c2ccc(Cn3cncn3)cc12	12.5%	
O=C(O)CCNC(=O)c1ccc(N=Nc2ccc(O)c(C(=O)O)c2)cc1		inactive
COCCCN1CCC(NC(=O)c2cc(Cl)c(N)c3c2OCC3)CC1		inactive
CCN(CC)C(=S)SSC(=S)N(CC)CC		13.2 nM (active) and 70 nM (active)
CC1Cc2ccccc2N1NC(=O)c1ccc(Cl)c(S(N)(=O)=O)c1 (configuration not stated)		inactive
O=C(CS(=O)Cc1ccco1)NCC=CCOc1cc(CN2CCCCC2)ccn1 (configuration not stated)	24%	
O=P(O)(O)C(O)(Cn1ccnc1)P(=O)(O)O	26.5% [at 16.1 µM]	
COc1cc(C(C)=O)ccc1OCCCN1CCC(c2noc3cc(F)ccc23)CC1	-0.486%	
CC1=C(C(=O)O)N2C(=O)[C@@H](NC(=O)[C@H](N)C3=CCC=CC3)[C@H]2SC1		inactive
Cc1ccc(NC(=O)c2ccc(CN3CCN(C)CC3)cc2)cc1Nc1nccc(-c2cccnc2)n1		inactive
CC[C@]1(O)C[C@H]2CN(CCc3c([nH]c4ccccc34)[C@@](C(=O)OC)(c3cc4c(cc3OC)N(C=O)[C@H]3[C@@](O)(C(=O)OC)[C@H](OC(C)=O)[C@]5(CC)C=CCN6CC[C@]43[C@@H]65)C2)C1	-26.3%	
COc1ccccc1N1CCN(CCN(C(=O)C2CCCCC2)c2ccccn2)CC1	32.9%	
COc1ccc(C2(C#N)CCC(C(=O)O)CC2)cc1OC1CCCC1 (configuration not stated)	7.95%	
Nc1nc(Cl)nc2c1ncn2[C@H]1C[C@H](O)[C@@H](CO)O1	-7.43%	
